Bioassay records (PubChem BioAssay)
PrP 5UTR inh: inhibition of PrP 5' UTR reporter expression; cell-based PrP 5' UTR mRNA reporter, plate reader; inhibition, % (concentration not given with the values); 340,000 tested, 0.35% active; AID 488862, 2010; in the data active = inhibition above about 52%; also: 0 = median of the neutral control wells
CCHFV vOTU inh: CCHFV vOTU protease inhibitors, primary screen, biochemical, Pep-AMC substrate, fluorescence | Crimean-Congo hemorrhagic fever virus L polyprotein viral ovarian tumor (vOTU) protease … | inhibition, % at 11.5 µM | 370,000 tested, 0.55% active; in the data active = inhibition above about 30%; also: 0% = vehicle wells with enzyme and 100% = no enzyme wells
PrPC TRFRET: inhibitors of human cell surface prion protein PrPC, primary screen, cell-based, TR-FRET; TR-FRET read-out; 370,000 tested, 0.43% active; inhibition, % at 13.8 µM; Major prion protein (Homo sapiens), P04156; in the data active = inhibition above about 24%; also: 0% = median of the test wells and 100% = reference compound wells
RN4220 kill: growth inhibition of S. aureus RN4220, primary screen, OD600; 16 h; AID 1259311, 2017; 330,000 tested, 0.33% active; inhibition, % (concentration not given with the values); in the data active = inhibition above about 85%;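 also: plate controls were untreated cells for no effect and reference antibiotic for full effect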
Sa ugtP lethal: growth inhibition of ugtP-null S. aureus, primary screen, RN4220 ugtP deletion, OD600; 16 h; growth inhibition, % (concentration not given with the values); 330,000 tested, 0.54% active; AID 1259309, 2017; in the data active = growth inhibition above about 68%;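 also: plate controls were untreated wells for no effect and antibiotic for full effect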
PfHsp40 rescue: rescue of yeast from PfHsp40 toxicity, primary screen, S. cerevisiae, ATP luminescence. S. cerevisiae expressing PfHsp40, growth rescue. growth rescue, % at 12.5 µM. 340,000 tested, 0.68% active. AID 504582, 2011; in the data active = growth rescue above about 28%, passing the limit was not always enough; inconclusive = no clear call, values can overlap the other calls;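 also: yeast W303a lacking pdr1 and pdr3 grown in galactose medium; growth measured after three days at 30 °C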
* hit, by the source's call; u = inconclusive; x = no result given. A selection: hits, their analogues and other compounds. The true share with any hit is near 2.1%.

SMILES	PrP 5UTR inh	CCHFV vOTU inh	PrPC TRFRET	RN4220 kill	Sa ugtP lethal	PfHsp40 rescue
COc1ccc(NC(=O)/C(Cl)=C(/Cl)S(=O)Cc2ccccc2)cn1 (stereo unspecified)	27	4	23	51	88*	0
O=C(c1ccccc1)c1ccc(Cn2cc(-c3ccccc3)nn2)cc1	-26	-2	12	5	10	723*
O=C(Nc1nnc(-c2ccccc2)o1)c1nc2ccccc2s1	-35	13	5	98*	98*	-1
O=C(N/N=C/c1cc([N+](=O)[O-])ccc1O)C1CC1	-9	8	-13	x	x	0
CCOc1cc(C2NC(=O)NC(c3ccccc3)=C2C(C)=O)ccc1OCC(N)=O (stereo unspecified)	1	-4	0	17	18	0
CCC[n+]1c(C)sc2c3c(ccc21)CCCC3	-10	x	x	97*	95*	0
Clc1ccc(SCNc2ccccc2Cl)cc1	-22	-17	0	3	88*	0
C#CCOCCOCCOCCNc1nc(N2CCN(C(=O)C(C)n3cc(CCCN=C(N)N)nn3)CC2)nc(N2CCN(C(=O)C(C)n3cc(CCCN=C(N)N)nn3)CC2)n1 (stereo unspecified)	x	x	x	3	3	x
COc1ccc(-c2ccc(C3C4C=CCC[C@@]4(C)C(=O)N3Cc3ccccc3)c(F)c2)cc1 (stereo partly specified)	x	x	x	2	12	x
O=C(Nc1cc(Cl)ccc1-n1cncn1)c1ccc([N+](=O)[O-])s1	-18	x	x	27	101*	1
CC1CC(=O)c2c(cc3c(-c4c(O)cc(O)c5c(O)c6c(cc45)OC(C)CC6=O)c(O)cc(O)c3c2O)O1 (stereo unspecified)	-28	x	x	35	11	102*
COC(=O)C1CCN(C2CC(=O)N(c3cc(C)cc(C)c3)C2=O)CC1 (stereo unspecified)	-14	9	-1	4	9	45*
COC(=O)c1sc(-c2ccc(C(C)(C)C)cc2)cc1NC(=O)COCC(=O)O	-58	17	-6	9	0	33*
Oc1ccc(Cl)cc1Cc1cc(Cl)ccc1O	-3	18	1	94*	86*	234*
CC(C)c1ccc2c(c1)C1(NN=C(c3ccccc3)S1)C(=O)N2 (stereo unspecified)	24	3	-9	94*	98*	41*
Cc1cc(NC(=NS(=O)(=O)c2ccc(Cl)cc2)c2ccc(F)cc2)no1	x	x	x	2	2	x
CC(C)CC(NC(=O)C1CCC(C)CC1)C(=O)NCCN1CCOCC1 (stereo unspecified)	-14	-3	-2	2	3	1
CCNC(=S)NN=Cc1ccc(C#N)cc1	x	x	x	3	2	x
Cc1cc(N2CCN(C)CC2)nc2ccc(NC(=S)NCCCN3CCc4ccccc4C3)cc12	-39	-1	-7	3	0	0
COc1ccc(C(=O)NC(=S)NNC(=O)c2ccc(C)cc2)cc1	-14	-4	-8	72	55	143*
CCCCN1CC(C)C(CC(=O)NCc2ccccc2)C1=O (stereo unspecified)	x	x	x	3	1	x
Cc1cc(C)c2nc(NC(=O)c3ccc([N+](=O)[O-])o3)sc2c1	-28	-8	2	8	99*	-3
O=C(/C=C/c1ccco1)c1cccc([N+](=O)[O-])c1	5	-4	-8	13	5	27*
Cc1ccc(S(=O)(=O)N2C[C@H]3C(=O)C[C@@H](c4ccc(Cl)cc4)N(S(=O)(=O)c4ccc(C)cc4)[C@H]3C[C@H]2c2ccc(Cl)cc2)cc1	x	6	3	x	x	x
O=C(NN=Cc1cccc(Oc2ccccc2)c1)c1cccc(Br)c1	x	x	x	-12	-6	x
SMILES	PrP 5UTR inh	CCHFV vOTU inh	PrPC TRFRET	RN4220 kill	Sa ugtP lethal	PfHsp40 rescue
Cc1ccccc1NC(=O)CSc1ccc(-c2ccccn2)nn1	-4	-3	-5	2	12	381*
COc1ccc(NC(=O)Cc2ccccc2)cn1	-21	0	10	2	1	0
O=C(CNC(=O)c1ccccc1)NCCCSc1ccccc1	-12	-9	-1	-1	7	0
COc1ccccc1-c1sc2ccccc2c1-c1ccc2c(c1)OCCO2	-29	6	-7	-10	99*	1
O=C(O)c1ccccc1SSc1ccccc1C(=O)O	-22	4	6	7	10	0
COC(=O)C(O)(c1ccc(NC(=S)NC(=O)c2ccc(Cl)cc2Cl)cc1)C(F)(F)F (stereo unspecified)	-12	25	0	5	86*	0
Cc1ccc(C=c2sc3nc(-c4ccccc4Br)nn3c2=O)o1	x	x	x	0	-4	x
CCC(=Cc1ccccc1)c1cccc2[nH]c3c(OC)cccc3c12	x	x	x	39	97*	x
COc1cc(C=NNC(=S)Nc2cccc(C(=O)O)c2)cc(OC)c1OC	x	x	x	3	4	x
Cc1cccc2sc(NNC(=O)c3ccc(S(=O)(=O)N4CC(C)CC(C)C4)cc3)nc12 (stereo unspecified)	30	12	5	14	-3	285*
CCCCn1c(=O)[nH]c2nc3cc(N)ccc3nc2c1=O	-43	50*	-27	7	0	3
COc1ccc(-c2nn(-c3ccccc3)cc2/C=N/NC(=O)c2ccc(Br)o2)cc1	-31	11	9	x	x	2
CC1Cc2ccccc2N1C(=S)NC(=O)c1cccc(Br)c1 (stereo unspecified)	8	8	4	57	85	146*
O=[N+]([O-])c1ccc(O)c(C=NNC(=S)Nc2ccc(Cl)cc2Cl)c1	x	x	x	83	100*	x
COCCN1C(=O)NC(CCc2ccccc2)C(C(=O)OC)C1C (stereo unspecified)	x	x	x	3	-2	x
CC(NC(=S)NCc1ccc(F)cc1)C12CC3CC(CC(C3)C1)C2 (stereo unspecified)	-25	-9	4	-13	-19	157*
COc1cccc(C(=O)N/N=C(/c2ccccc2)c2ccccn2)c1	13	8	4	x	x	324*
Cc1ccc(NS(=O)(=O)c2ccc(N3CCN(c4ccc(O)cc4)CC3)c([N+](=O)[O-])c2)c(C)c1	0	19	2	1	-15	70*
C/C(=N\NC(=O)COc1ccccc1-c1ccccc1)c1ccccn1	21	12	15	x	x	618*
COC(=O)C(NC(=O)OC1C(=O)c2cc(Br)ccc2OC1c1cccc(OC)c1)C(C)C (stereo unspecified)	x	x	x	2	-3	x
COc1ccc(-c2csc(NC(=O)c3ccccc3F)c2C(=O)O)cc1	-23	4	12	13	-4	310*
CCOC(=O)c1c(CSC(=N)N)n(-c2ccc(Br)cc2)c2cc(Br)c(OC(C)=O)cc12	-30	-3	-4	0	-8	-1
COc1ccc(NC(=O)CCC2COc3ccccc3O2)c(OC)c1 (stereo unspecified)	11	6	8	15	-4	-1
CCOC(=O)Nc1ccc2c(c1)C(=NO)c1ccccc1-2	-138	9	-20	x	x	207*
O=C(C1=CC(c2ccc(C(F)(F)F)cc2)CC(OCCCCO)O1)N1CCCCCCC1 (stereo unspecified)	x	x	x	1	-16	x
